In the library only some 14% were active in any assay of this set; here they are far more common.
Pf growth 48h = Primary qHTS for delayed death inhibitors of the malarial parasite plastid, 48 hour incubation; Potency, µM (series often up to 28.7 µM), most hits filed as inhibitors; AID 504832, 2011; 310,000 compounds, 5.9% hits; P. falciparum luciferase growth in erythrocytes, 48 h
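Growth was read as firefly luciferase luminescence after a 48 h, 37 C, 5% CO2 exposure of compounds to reporter-bearing P. falciparum cultures (0.1% parasitemia, 2% hematocrit final) in Albumax-supplemented RPMI 1640.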
Pf growth 96h = Primary qHTS for delayed death inhibitors of the malarial parasite plastid, 96 hour incubation; P. falciparum luciferase reporter growth, 96 h; Potency, µM (series often up to 28.7 µM), usual class: inhibitors; 320,000 compounds, 6.9% hits; AID 504834, 2011
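P. falciparum expressing integrated firefly luciferase, in erythrocytes at 2% hematocrit, 0.05% parasitemia, incubated with compounds 96 h at 37 C, 5% CO2. Growth inhibition read as loss of luminescence; two-generation exposure targets delayed-death apicoplast inhibitors.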
Giardia FBPA inh = qHTS Assay for Inhibitors of Fructose-1,6-bisphosphate Aldolase from Giardia Lamblia; A8B2U2; Potency, µM (series often up to 59.6 µM), hits mostly inhibitors; AID 2451, 2010; 290,000 compounds, 0.71% hits; purified Giardia FBPA; note: nearly all actives have a fitted effect of over 55% in size
Target sequence (A8B2U2 whole entry, looked up): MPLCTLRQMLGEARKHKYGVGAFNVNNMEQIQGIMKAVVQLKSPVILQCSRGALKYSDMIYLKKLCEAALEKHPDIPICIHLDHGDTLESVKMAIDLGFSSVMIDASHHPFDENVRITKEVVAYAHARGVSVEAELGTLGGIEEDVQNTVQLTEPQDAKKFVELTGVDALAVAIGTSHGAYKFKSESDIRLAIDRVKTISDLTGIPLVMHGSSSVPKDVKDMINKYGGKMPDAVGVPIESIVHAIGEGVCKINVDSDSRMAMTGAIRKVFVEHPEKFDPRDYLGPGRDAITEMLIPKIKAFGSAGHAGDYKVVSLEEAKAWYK
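40 nM FBPA preincubated 10 min at RT with compound (up to 57.5 uM final), then substrate plus GAPDH/TPI/NAD/arsenate coupling and diaphorase/resazurin added. Fluorescence read after 20 min at RT, 525/598 nm.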
HCMV antiviral = qHTS Assay for inhibitors of the human cytomegalovirus (HCMV); HFF cells, HCMV-luciferase reporter, 72 h; active compounds read low; activity change, negative = inhibition, % at 57.5 µM; 410,000 compounds, 4.5% hits; AID 1259415, 2018; in the data active = activity change below about -60%; inconclusive = no clear call, values can overlap the other calls; inactive = above about -39%
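HFF cells seeded 16 h at 37C, treated with compounds, infected with luciferase-reporter HCMV at MOI 1 PFU/cell; luciferase read at 72 h post infection, normalized to buffer-only and Salinomycin controls.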
Sm TGR block = qHTS Assay for the Inhibitors of Schistosoma Mansoni Peroxiredoxins. Potency, µM (highest dose often 114 µM), most hits filed as inhibitors. purified TGR, DTNB reduction, TNB absorbance 405 nm. Schistosoma mansoni thioredoxin glutathione reductase (TGR), Q962Y6. 360,000 compounds, 3% hits; note: nearly all actives have a fitted effect of over 60% in size
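Kinetic colorimetric format: TGR-catalysed, NADPH-driven DTNB reduction monitored via TNB absorbance. Enzyme dispensed at 20 nM; compound exposure 15 min at room temperature before reaction start.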
Each line names hits and unclear results; the compound was inactive in the other large screens; ! = not confirmed by another sample. Unless noted, calls come from the whole dose curve; as a rule, active = well fitted curve in the direction sought with a large enough effect; inconclusive = small, poorly fitted or top-dose-only effect, or another doubt; inactive = no such curve, though single readings can be large; an effect the other way counts as inactive or inconclusive.

C=CCc1cccc(CNc2nc3ccccc3n2C)c1O	Pf growth 48h inconclusive, Pf growth 96h inconclusive
CCOC(=O)c1ccccc1NC(=S)N1CCC(C)CC1	Pf growth 48h inconclusive
C=CCn1c(N)c(C(=O)OC(C)CC)c2nc3ccccc3nc21 (centres undefined)	Pf growth 48h 10.4µM (no result: Pf growth 96h)
Cc1noc(C)c1-c1ccc2ncnc(NCc3cccc(F)c3)c2c1	none (no result: Pf growth 48h, Pf growth 96h, HCMV antiviral, Sm TGR block)
CC1=C(C(=O)N(C)C)CC(CC(=O)NCc2cccs2)C(=O)N1CCCN1CCCC1=O (centres undefined)	none (no result: Pf growth 48h, Pf growth 96h, Giardia FBPA inh, Sm TGR block)
Cc1cc(N(C)NC(=S)Nc2ccccc2)nc(C)n1	HCMV antiviral -91
Cn1c(=O)c(C(=O)CN2CCN(Cc3ccc4c(c3)OCO4)CC2)c(N)n(Cc2ccccc2)c1=O	none
CCOC(=O)c1c(S(=O)(=O)N2CCC(C(=O)Nc3ccc(C)cn3)CC2)c(C)n(C)c1C	none (no result: Pf growth 48h, Pf growth 96h, Giardia FBPA inh)
COc1c(C=O)cc2c3c1CCCN3CCC2	Pf growth 96h inconclusive
O=C(O)C1CC=CCC1C(=O)Nc1ccc2c(c1)CCC2 (centres undefined)	none (no result: Giardia FBPA inh)
FC(F)(F)c1ccc(/C=N/n2c(C3CCCCC3)n[nH]c2=S)cc1	Pf growth 48h inconclusive, Pf growth 96h inconclusive
c1ccc(C(Cc2nc(-c3ccncc3)no2)c2ccccc2)cc1	Pf growth 48h 7.38µM, HCMV antiviral -68.8
O=C(O)C1=C[C@@H](c2ccc3c(c2)OCO3)C[C@@H](OCCCCO)O1	Sm TGR block 45µM
COC(=O)c1cc(S(=O)(=O)C(C)C)c(S(C)=O)s1 (centres undefined)	Pf growth 48h inconclusive, Pf growth 96h inconclusive, HCMV antiviral -66, Sm TGR block 35µM
O=C(c1ccc2c(=O)n(CCc3ccccc3)c(=O)[nH]c2c1)N1CCN(c2ccc(Cl)cc2)CC1	none (no result: Pf growth 48h, Pf growth 96h, Giardia FBPA inh)
COc1ccc(N2CC(C(=O)N(C)CC(=O)Nc3ccc(Cl)c(C(F)(F)F)c3)CC2=O)c(OC)c1 (centres undefined)	Pf growth 48h inconclusive, Pf growth 96h 13.1µM (no result: Giardia FBPA inh)
Cc1cc(NC(=O)CSc2nc3c([nH]c4ccccc43)c(=O)n2-c2ccccc2)no1	none (no result: Pf growth 48h, Pf growth 96h, Giardia FBPA inh)
CC1=C(c2ccc(C)c(C)c2)S(=O)(=O)N=C1N1CCC(C(=O)N2CCCCC2)CC1	none (no result: Pf growth 48h, Pf growth 96h, Giardia FBPA inh)
Cc1cc2nc(-c3ccc(SCC(=O)NC(C)C)nc3)[nH]c2cc1C	Pf growth 48h inconclusive (no result: HCMV antiviral)
COc1ccc(NS(=O)(=O)c2cccc(NC(=O)C3=NN(c4ccccc4)C(=O)CC3)c2)cc1	Pf growth 48h inconclusive, Pf growth 96h 7.4µM
CCCNC(=O)c1cc(C2CCCCN2C(=O)OCC(C)C)on1 (centres undefined)	none (no result: Pf growth 48h, Pf growth 96h, Giardia FBPA inh, Sm TGR block)
COc1ccc(CCNC(=O)CS(=O)Cc2nc(-c3ccccc3F)oc2C)cc1OC (centres undefined)	Sm TGR block inconclusive
CC(C)(C)c1ccc(S(=O)(=O)N2CCC(Oc3ccc(-n4cnnn4)cc3)CC2)cc1	none (no result: Pf growth 48h, Pf growth 96h, Giardia FBPA inh)
CCc1nnc(NC(=O)CN2CCN(c3nc(-c4ccccc4)cs3)CC2)s1	Pf growth 48h 10µM, Pf growth 96h 9.3µM, HCMV antiviral inconclusive
Cc1cc2ncn(S(=O)(=O)c3ccc(S(N)(=O)=O)cc3)c2cc1C	none (no result: Pf growth 48h, Pf growth 96h, Giardia FBPA inh, Sm TGR block)
CCC(C)c1ccc(NC(=S)Nc2ccc(OC)cc2)cc1 (centres undefined)	none
CCOC(=O)c1c(C)oc2c1c(C(c1cccnc1)N1CCN(C)CC1)c(O)c1ccccc12 (centres undefined)	Giardia FBPA inh inconclusive, Sm TGR block 0.56µM (no result: HCMV antiviral)
CCOC(=O)C1=C(c2ccccc2)NC(SCC(=O)Nc2cccc(C)c2)=C(C#N)C1c1ccco1 (centres undefined)	Pf growth 48h 9.3µM
CSCC[C@H](NC(=O)[C@H](Cc1ccccc1)n1c(=O)[nH]c2ccccc2c1=O)C(=O)N1CCC[C@H]1C(=O)O	none
COc1ccc(C(c2nnnn2CC2CCCO2)N2CCN(c3cccc(C)c3C)CC2)cc1 (centres undefined)	Pf growth 48h 9.3µM
O=C(O)c1cc(-c2ccc(/C=C3/SC(=S)N(Cc4ccccc4)C3=O)o2)ccc1Cl	Giardia FBPA inh inconclusive, Sm TGR block 25µM
CC(=O)Nc1ccc(S(=O)(=O)N/N=C/c2ccc(C)o2)cc1	none
O=C(O)c1ccccc1C(=O)Nc1c(-c2ccccc2)nc2ccccn12	none
CCCCNC(=O)c1cc2ccccc2s1	none
COc1ccc2c(c1O)-c1c(OC)c(OC)cc3c1[C@H](C2)N(C)CC3	HCMV antiviral -62.6
Cc1cccc(N2CCN(S(=O)(=O)c3ccc4c(c3)NC(=O)C(C)S4)CC2)c1C (centres undefined)	Pf growth 48h inconclusive, Pf growth 96h inconclusive, Giardia FBPA inh inconclusive, HCMV antiviral -79
CCn1c(=O)n(CC)c2cc(S(=O)(=O)N3CCc4ccccc43)ccc21	Pf growth 48h inconclusive, Giardia FBPA inh inconclusive, HCMV antiviral -91.7 (no result: Pf growth 96h)
COc1cc(S(=O)(=O)N2CCn3cccc3C2C)ccc1NC(C)=O (centres undefined)	none (no result: Pf growth 48h, Pf growth 96h, Giardia FBPA inh, Sm TGR block)
Cc1ccc(S(=O)(=O)NCC(=O)N(CC(=O)NC2CCCC2)c2ccc3c(c2)OCCO3)cc1	Pf growth 48h inconclusive
Nc1nc(N)c(-c2cccc(C(F)(F)F)c2)c(Cc2cccc(C(F)(F)F)c2)n1	HCMV antiviral -75 (no result: Pf growth 48h, Pf growth 96h, Giardia FBPA inh, Sm TGR block)
COc1ccc(C2C(C#N)=C(N)Oc3c2sc2nc(C)cc(C)c32)cc1 (centres undefined)	HCMV antiviral -68 (no result: Pf growth 96h)
Cc1ccc(C)c(CN2CCC(CNC(=O)Cn3ncc4c([nH]c5ccccc54)c3=O)CC2)c1	none (no result: Pf growth 48h, Pf growth 96h, Giardia FBPA inh)
COc1cc(/C=C/C(=O)Nc2ccc(S(=O)(=O)Nc3ncccn3)cc2)ccc1OCC#N	none (no result: Pf growth 48h, Pf growth 96h, Giardia FBPA inh, Sm TGR block)
CCN(CC)c1ccc(/C=N/NC(=O)c2c(Cl)cnn2C)c(O)c1	Pf growth 48h inconclusive, Pf growth 96h inconclusive, HCMV antiviral -101
Cc1ccc(CNC(=O)c2cc3c(=O)n4cccc(C)c4nc3n(CC3CCCO3)c2=N)cc1 (centres undefined)	Pf growth 48h inconclusive, Pf growth 96h 8.3µM (no result: HCMV antiviral)
Cc1ccc(C(=O)NC(C)(COc2nonc2C)COc2nonc2C)cc1	Pf growth 48h 12µM (no result: Pf growth 96h)
CCCCn1c(O)c(N=Nc2ccccc2O)c2ccccc21	Pf growth 48h 6.6µM (no result: Giardia FBPA inh)
CCOC(=O)C1CCN(C(=O)Cn2ncc3c([nH]c4ccccc43)c2=O)CC1	HCMV antiviral -68.1!
O=C(COC(=O)C1=NN(c2ccccc2)C(=O)CC1)Nc1nc(-c2ccc(F)cc2)cs1	none (no result: Pf growth 48h, Pf growth 96h, Giardia FBPA inh, Sm TGR block)
OC(CN1CCC(Cc2ccc(F)cc2)CC1)c1ccc(Cl)cc1 (centres undefined)	Pf growth 48h 1.51µM, Pf growth 96h 2.13µM (no result: HCMV antiviral, Sm TGR block)
